The structures appear in SMILES notation. Out of some 290,000 compounds screened, about 2,700 (0.93%) were called active.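 Rule for the calls: active = inhibition above the screen-wide mean plus 3 SD, computed separately per campaign (cut at about 16% in these data); inactive = the rest.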 This excerpt belongs to a sample that is enriched for actives.

The values below come from PubChem BioAssay AID1789 (The Scripps Research Institute Molecular Screening Center, 2009).

For this assay, the system named is Heat shock protein HSP 90 (rabbit reticulocyte lysate; luciferase refolding). Put plainly: HSP90 inhibitors, primary screen, cell lysate, luminescence (AID 1789).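 Note: 0% = DMSO wells and 100% = 60 µM geldanamycin wells; inhibitors lower the luminescence because luciferase stays unfolded.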 Particulars: 3 h, at 5.6 µM, active compounds read high.
In the case of `CCOc1ncccc1C(=O)OCc1cn2cc(Cl)ccc2n1`, the inhibition was -0.94% (inactive).

On to `O=C(Nc1cccnc1)c1noc2c1CCCCC2`, for which the inhibition was 39.9% (active).

On to `NC(=O)Cc1ccc2sc(-c3ccccc3)nc2c1`, for which the inhibition was 16.4% (active).

Consider `Cc1ccc(C(=O)CSc2ccccc2C(=O)O)cc1`, for which the inhibition is 23.8% (active).

`Cc1ccc(C(=O)NN(CCC#N)C2=NS(=O)(=O)c3ccccc32)cc1`: the inhibition is -2.85% (inactive).

On to `O=c1c([N+](=O)[O-])cc(C(F)(F)F)cn1Cc1cccc(Cl)c1`, for which the inhibition is 0.02% (inactive).

With `COc1ccc(CC(=O)N/N=C(\C)c2ccccn2)cc1`, the inhibition is 2.53% (inactive).

For `C=C(C)COc1ccc(-c2ncncc2-c2ccc(OC)cc2)c(O)c1`, the inhibition was 3.58% (inactive).

In the case of `CC1(c2ccccc2)CC(C)(C)N(C(=O)c2cc([N+](=O)[O-])cc([N+](=O)[O-])c2)c2ccccc21` (centres undefined), the inhibition is -2.72% (inactive).

Turning to `CC(C)c1nnc(NC(=O)C2CC(=O)N(CCc3ccc(F)cc3)C2)s1` (centres undefined), the inhibition is -2.78% (inactive).

Take `COc1cc2c(cc1OC)C(c1ccccc1Br)NC(=O)C2` (centres undefined): the inhibition was -0.82% (inactive).

In the case of `C=Cn1cc[n+](CC(=O)c2ccc(OC)c(OC)c2)c1`, the inhibition was 9.58% (inactive).

Consider `Cc1ccc(Nc2nc(-c3sc(NC(=O)c4ccccc4)nc3C)cs2)cc1`, for which the inhibition is 48.7% (active).

As for `CC(NCc1cccs1)C(=O)Nc1cc(Cl)cc(Cl)c1` (centres undefined), the inhibition was 3.33% (inactive).

Consider `Cc1ccc(S(=O)(=O)NCC(=O)Nc2ccc3c(c2)OCCO3)cc1`, for which the inhibition was 5.88% (inactive).

Regarding `Cn1c(SCC(=O)N2CCCC2)nnc1-c1cccs1`, the inhibition is -5.69% (inactive).

Take `c1ccc(-c2ccc3c(c2)NC(C2Nc4cc(-c5ccccc5)ccc4O2)O3)cc1` (centres undefined): the inhibition was 52.5% (active).

As for `CCOC(=O)c1ccc(NC(=O)c2ccc(NC(=O)C3CCCO3)cc2)cc1` (centres undefined), the inhibition was -2.21% (inactive).

For `Cc1cc(C)n2nc(SCC(=O)NC(=O)NCc3ccco3)nc2n1`, the inhibition was 0.53% (inactive).

As for `Cc1cc(N2CCOCC2)nc(-c2ccc(Br)cc2)n1`, the inhibition is 7.23% (inactive).

On to `O=c1ccc(-c2ccc(S(=O)(=O)Nc3ccccc3)o2)n[nH]1`, for which the inhibition was -6.52% (inactive).

Turning to `Cc1nc2ccc(C(=O)N/N=C/c3ccc(O)cc3)cc2[nH]1`, the inhibition is 1.87% (inactive).

Consider `O=C(O)c1cc2c(cc1NC(=O)c1c(F)cccc1Cl)OCCCO2`, for which the inhibition is 1.02% (inactive).

`Cc1cccc(NC(=O)/C=C/c2ccc3c(c2)OCO3)n1`: the inhibition is 22.8% (active).

Take `COc1ccc(CNC(=O)CCN2C(=O)c3ccccc3C2=O)cc1`: the inhibition is 3.06% (inactive).

On to `Cc1onc(-c2ccccc2)c1C(=O)N1CCN(S(=O)(=O)c2ccccc2C(F)(F)F)CC1`, for which the inhibition is -1.81% (inactive).

For the compound `C#CCOc1ccc(/C=C2/C(=O)ON=C2C)cc1OCC`, the inhibition was 1.13% (inactive).

For the compound `Cc1cccc(C)c1Nc1nnc(SCC(=O)Nc2sccc2C#N)s1`, the inhibition is 3.59% (inactive).

In the case of `COc1ccc(Cl)cc1NC(=O)CN1CCN(C(=O)N2CCOCC2)CC1`, the inhibition was -1.78% (inactive).

Turning to `Cc1ccc(-c2cn3cc([N+](=O)[O-])ccc3n2)cc1`, the inhibition is 26.2% (active).

In the case of `Cc1ccc(Sc2cc(C(=O)c3ccccc3C(=O)O)ccc2[N+](=O)[O-])cc1`, the inhibition was -2.36% (inactive).

As to `CCc1ccc(NC(=O)CCNS(=O)(=O)c2cccs2)cc1`, the inhibition is -2.78% (inactive).

For the compound `Cn1c(=O)c2c(SCC(=O)NCC3CCCO3)nc(CC(C)(C)C)nc2n(C)c1=O` (centres undefined), the inhibition was -3.22% (inactive).

On to `Cc1ccc(-c2noc(CNC(=O)c3ccoc3C)n2)cc1`, for which the inhibition is 4.35% (inactive).

Regarding `CCOC(=O)N1CCN(C(=O)C(=O)Nc2sc3c(c2C#N)CC(C)(C)OC3)CC1`, the inhibition is -2.63% (inactive).

With `CC(=O)NS(=O)(=O)c1ccc(N/C(N)=N/c2nc(C)cc(C)n2)cc1`, the inhibition is -3.21% (inactive).

On to `CN(C)c1ccc(-n2cccc2/C=N/n2cnnc2)cc1`, for which the inhibition is 54.3% (active).

`COc1ccc(N2CCN(C(=O)c3ccccc3NC(=O)C3=C(C)OCCS3)CC2)cc1`: the inhibition was -2.69% (inactive).

On to `C=CCN(C(=O)Nc1ccc2c(c1)nc(C)n2C)c1ccccc1`, for which the inhibition was 2.61% (inactive).

Regarding `COc1ccc(N=Nc2c(-c3ccc(OC)cc3)[nH]oc2=O)cc1`, the inhibition was 0.28% (inactive).

With `CCn1c(=O)c(=O)[nH]c2c(=O)oc3ccc(S(=O)(=O)Nc4ccc(OC)cc4)cc3c21`, the inhibition is 1.48% (inactive).

Take `O=C(/C=C\NCC(=O)c1ccccc1)c1ccccc1`: the inhibition is 2.9% (inactive).

With `CCOc1ccc(OCc2ccc(C(=O)Nc3cccc(C)n3)o2)cc1`, the inhibition is 16.8% (active).

In the case of `CCc1nc(SCC(=O)Nc2ccccc2OC)n[nH]1`, the inhibition is 37.9% (active).

As for `CCN(CC)CCN(C(=O)c1cc(Cl)sc1Cl)c1nc2cc3c(cc2s1)OCO3`, the inhibition was 0.85% (inactive).

For `COCC(=O)Nc1c(C(=O)N2CCCC2)oc2ccccc12`, the inhibition is -3.81% (inactive).

Take `COc1ccc(C=Nc2cccc3ncccc23)cc1`: the inhibition was 7.77% (inactive).

For the compound `O=C(/C=C/c1cccc([N+](=O)[O-])c1)N1CCN(Cc2ccccc2)CC1`, the inhibition was -2.98% (inactive).

`COc1ccc(OCc2cc(C(=O)NCC3(C)COC3)no2)c(Cl)c1`: the inhibition was -3.93% (inactive).

`O=C(NCCCc1ccccc1)c1cc(COc2c(F)cccc2F)on1`: the inhibition is -1.08% (inactive).

As for `Cc1ccc(S(=O)(=O)c2c(N)n(C)c3nc4ccccc4nc23)cc1`, the inhibition is -1.87% (inactive).

Turning to `NC(=O)Cc1ccc2c(c1)[nH]c1ccccc12`, the inhibition was 5.37% (inactive).

In the case of `O=S(=O)(Nc1ccccc1Cl)c1cccc2nsnc12`, the inhibition is -0.91% (inactive).

As for `CCOC(=O)c1nc(C)n(-c2ccc(Cl)cc2Cl)n1`, the inhibition was 17.8% (active).

As to `CCOC(=O)Cn1c(=O)n(Cc2ccc(OC)cc2)c(=O)c2cccnc21`, the inhibition was -2.48% (inactive).

As to `CCCCCNC(=O)c1cccnc1SCC(=O)Nc1ccccc1OC`, the inhibition is 0.66% (inactive).

`CCc1ccc(NC(=O)NC(C)c2ccc3c(c2)OCO3)cc1` (centres undefined): the inhibition was 1.03% (inactive).

In the case of `O=C(Nc1ccn(Cc2ccccc2)n1)c1n[nH]c([N+](=O)[O-])c1Cl`, the inhibition is 22.3% (active).

On to `O=C(CCc1c[nH]c2ccccc12)NCCOc1ccccc1`, for which the inhibition was -0.52% (inactive).

Turning to `COc1ccc(C(=O)Nc2ccccc2C(=O)NCc2ccco2)cc1`, the inhibition is -2.57% (inactive).

With `CCc1c(C)sc(NC(=O)/C=C/c2ccc3c(c2)OCO3)c1C(=O)OC`, the inhibition is -8.23% (inactive).

As for `O=C(NCCc1ccccn1)c1ccc(COc2ccccc2)o1`, the inhibition was 9% (inactive).

On to `CSCCC(C(=O)NC1=NCCS1)N1C(=O)c2ccccc2C1=O` (centres undefined), for which the inhibition is 33.2% (active).

Consider `COc1cc(SC)ccc1C(=O)Nc1cc(C)ccn1`, for which the inhibition is 12.1% (inactive).

As to `COc1cc(C(=O)N2CCN(C)CC2)cc(OC)c1OC`, the inhibition is -1.01% (inactive).

In the case of `Cc1ccc(S(=O)(=O)NCC(=O)N2CCOCCOCCOCCOCC2)cc1`, the inhibition is -3.1% (inactive).

As to `CC(C)(C)Nc1nc(-c2ccccn2)nc2ccccc12`, the inhibition was -0.49% (inactive).

Consider `CC(C)c1ccc(NC(=O)C2CCCN(S(=O)(=O)c3cccnc3)C2)cc1` (centres undefined), for which the inhibition is -1.95% (inactive).

As to `Cc1nc(-c2ccc(NC(=O)c3cccs3)cc2)cs1`, the inhibition is 27.1% (active).

With `O=C(NC1CCCC1)C(c1c(F)cccc1Cl)N(C(=O)c1csnn1)C1CC1` (centres undefined), the inhibition was -3.16% (inactive).

Turning to `COc1ccc(NC(=O)CSc2nc(C)cs2)cc1`, the inhibition is -1.43% (inactive).

For `CC1CCCCN1CCCNc1ccc(C(CC(N)=O)NC(=O)c2ccccc2)cc1[N+](=O)[O-]` (centres undefined), the inhibition was -2.66% (inactive).

In the case of `Oc1cccc(/C=N/Nc2ccc(Cl)nn2)c1O`, the inhibition was 5.19% (inactive).

As for `COCCn1c(SCc2nnc(-c3ccc(OC)c(OC)c3)o2)nc2sc3c(c2c1=O)CCC3`, the inhibition is 1.74% (inactive).

For the compound `Cc1ccc(NC(=O)c2csc3c2CCCC3)cc1`, the inhibition was 1.71% (inactive).

With `Cc1ccc(SCC(=O)NC(=O)NCc2ccco2)c(C)c1`, the inhibition was 16.6% (active).

`N/C(=N\OC(=O)c1ccc([N+](=O)[O-])cc1)c1ccccn1`: the inhibition was 2.51% (inactive).

As for `COc1cccc(/C=C/c2ccc3ccccc3n2)c1OC(C)=O`, the inhibition is 26.1% (active).

As to `CN(c1ccc2nc3ccccc3c(=O)n2n1)C1CCCCC1`, the inhibition is 85.9% (active).

For the compound `N#C/C=C\Oc1ccc(Cl)cc1N`, the inhibition is 19.9% (active).

Regarding `CC1(c2cccc([N+](=O)[O-])c2)CC(C)(C)N(C(=O)c2ccccc2)c2ccccc21` (centres undefined), the inhibition was 2.72% (inactive).

Turning to `CCCCCN(C(=O)CCC(=O)OCC(=O)NCc1ccc(OC)cc1)c1c(N)n(CCCC)c(=O)[nH]c1=O`, the inhibition is -5.78% (inactive).

`O=C(CN1CCN(c2ccccn2)CC1)N1CCc2ccccc21`: the inhibition is 2.52% (inactive).

With `O=[N+]([O-])/C=C/c1ccc2c(ccn2Cc2ccccc2)c1`, the inhibition was 21.8% (active).

Regarding `O=C(O)c1ccc(N=NN2CCOCC2)cc1`, the inhibition was 20.6% (active).

As to `CSc1ccccc1NC(=O)c1cc(Cl)sc1Cl`, the inhibition is 2.29% (inactive).

`CC(=O)N1CCN(CC(C)(C)NS(=O)(=O)c2ccc(C)cc2)CC1`: the inhibition is -0.75% (inactive).

For `O=C(C1CCCN(S(=O)(=O)c2ccc([N+](=O)[O-])cc2)C1)N1CCCCC1` (centres undefined), the inhibition is 6.54% (inactive).

For `CCOc1cc2ccccc2cc1C(=O)Nc1ccccn1`, the inhibition is -0.82% (inactive).

Take `O=[N+]([O-])c1ccc(N=Cc2c(O)ccc3ccccc23)cc1`: the inhibition is 2.1% (inactive).

With `Cc1ccccc1C1CC(c2cccs2)=NN1S(C)(=O)=O` (centres undefined), the inhibition is -0.31% (inactive).

Turning to `CCN(CC)CCN1C(=O)C(=O)/C(=C(/O)c2ccc(OC)c(OC)c2)C1c1ccccn1` (centres undefined), the inhibition is 0.07% (inactive).

As for `COc1ccc(Cl)cc1NC(=O)c1cccc(N2C(=O)C3CC=CCC3C2=O)c1` (centres undefined), the inhibition was -3.52% (inactive).

As for `COc1ccccc1C(=O)Nc1cccc(C(=O)N2CCOCC2)c1`, the inhibition was -1.04% (inactive).

On to `Cc1cc(C)nc(S/C=C/C(=O)c2ccccc2)n1`, for which the inhibition was 34.3% (active).

For `COCCCNC(=O)CNC(=O)c1nn(-c2ccc(OC)cc2)c(=O)c2ccccc12`, the inhibition is -1.14% (inactive).

With `Cc1n[nH]c(=O)c2c1nnn2Cc1ccc(F)cc1`, the inhibition is 0.06% (inactive).

As for `O=c1oc2ccccc2cc1-c1csc(Nc2ccc(O)cc2)n1`, the inhibition is -2.38% (inactive).

Consider `CCOC(=O)CNC(=O)c1nn(-c2cccc(OC)c2)c(=O)c2ccccc12`, for which the inhibition was 20.7% (active).
